Growth inhibition, inhibition and outcome data for 20 compounds are collected here from PubChem BioAssay.

Test [1] in a line: antimalarial activity against Dd2 strain (AID 2302;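 active = growth inhibition above 50% at the single 2 µM test dose, taken to imply half-maximal potency below 2 µM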;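 note: 0% = DMSO untreated growth and 100% = chloroquine plus artemisinin killed control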). Particulars: P. falciparum Dd2 in RBCs, LDH growth readout, 72 h; at 2 µM; hits give high values.
Test [2] is described as follows: human hepatoma cell viability loss – ATP luminescence, cytotoxicity control for P. falciparum antimalarial project, primary screen (AID 2303;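 active = inhibition above 50%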;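 note: 0% = DMSO wells and 100% = digitonin-killed cells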). The conditions noted are these: HepG2 viability, 24-48 h, at 10 µM, hits give high values.
Test [3] deals with L-lactate dehydrogenase (Plasmodium falciparum (isolate CDC / Honduras)) (UniProt Q27743). Kind of test: PfLDH activity inhibition – cell lysate, 3D7 strain, counter-screen for P. falciparum growth inhibition project (AID 2304).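 Note: 0% = vehicle and 100% = reference inhibitor.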 The conditions noted are these: P. falciparum 3D7 crude extract, LDH APAD/NBT absorbance; at 2 µM; hits give high values. In general terms: A counterscreen serves to expose hits that act by an unwanted route or on another target.
Chain of L-lactate dehydrogenase (Plasmodium falciparum (isolate CDC / Honduras)) (Q27743 whole entry, looked up): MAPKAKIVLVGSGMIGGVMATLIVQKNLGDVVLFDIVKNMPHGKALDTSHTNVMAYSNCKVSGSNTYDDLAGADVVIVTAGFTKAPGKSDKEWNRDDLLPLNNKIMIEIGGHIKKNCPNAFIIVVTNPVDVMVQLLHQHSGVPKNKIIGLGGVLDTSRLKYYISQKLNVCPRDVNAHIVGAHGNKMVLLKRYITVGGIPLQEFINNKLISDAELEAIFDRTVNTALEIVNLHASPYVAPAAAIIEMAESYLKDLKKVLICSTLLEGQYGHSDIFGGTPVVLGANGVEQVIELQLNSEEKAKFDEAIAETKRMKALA

Test [4] can be described thus: inhibition of 3D7 malaria parasite growth – strain 3D7 (AID 2306).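 Note: 0% = DMSO wells and 100% = chloroquine plus artemisinin control wells.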 The conditions noted are these: P. falciparum 3D7 erythrocytic growth, LDH absorbance, 72 h; at 2 µM; hits give high values.
For test [5], the target named is Calcium-dependent protein kinase 1 (Plasmodium falciparum (isolate 3D7)) (UniProt P62344). Kind of test: PfCDPK1 kinase inhibitors, biochemical, TCAMS library (AID 1159585; cut-off not given, nearly all actives have IC50 up to about 0.98 µM;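 note: inhibitors leave more ATP so luminescence rises with inhibition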). The conditions noted are these: recombinant PfCDPK1, Kinase-Glo ATP depletion luminescence. Background: Kinase-Glo measures the ATP left after a reaction by luminescence.
Chain of Calcium-dependent protein kinase 1 (Plasmodium falciparum (isolate 3D7)) (P62344 whole entry, looked up): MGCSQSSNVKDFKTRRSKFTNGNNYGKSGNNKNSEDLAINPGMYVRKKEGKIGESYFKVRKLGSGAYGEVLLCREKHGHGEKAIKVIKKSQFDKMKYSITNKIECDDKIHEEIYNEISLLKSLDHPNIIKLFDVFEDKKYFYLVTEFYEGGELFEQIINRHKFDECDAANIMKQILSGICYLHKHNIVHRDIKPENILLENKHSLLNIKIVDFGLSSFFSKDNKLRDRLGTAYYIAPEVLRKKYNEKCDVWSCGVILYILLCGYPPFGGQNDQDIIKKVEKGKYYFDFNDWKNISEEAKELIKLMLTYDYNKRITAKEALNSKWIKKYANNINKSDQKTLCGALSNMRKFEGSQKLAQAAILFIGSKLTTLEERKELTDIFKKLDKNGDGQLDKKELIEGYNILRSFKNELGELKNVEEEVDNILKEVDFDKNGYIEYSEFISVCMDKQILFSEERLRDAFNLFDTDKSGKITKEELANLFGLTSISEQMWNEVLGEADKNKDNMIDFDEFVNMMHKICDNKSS
For test [6], the target named is Plasmodium falciparum protein kinase 6 (PK6, PF3D7_1337100) (UniProt Q8IDW1). Kind of test: PfPK6 kinase inhibitors, biochemical, TCAMS library (AID 1159586). Particulars: recombinant PfPK6, Kinase-Glo ATP depletion luminescence.
Chain of Plasmodium falciparum protein kinase 6 (PK6, PF3D7_1337100) (Q8IDW1 1-305): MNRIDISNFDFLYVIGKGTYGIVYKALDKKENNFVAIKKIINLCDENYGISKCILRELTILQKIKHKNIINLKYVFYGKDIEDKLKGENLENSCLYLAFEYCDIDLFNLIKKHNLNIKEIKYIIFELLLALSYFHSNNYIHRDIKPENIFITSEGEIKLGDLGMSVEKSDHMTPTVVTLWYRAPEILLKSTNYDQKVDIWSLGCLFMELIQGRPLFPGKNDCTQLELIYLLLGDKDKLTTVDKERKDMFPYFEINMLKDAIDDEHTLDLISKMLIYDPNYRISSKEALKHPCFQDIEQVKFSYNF
The target of test [7] is Protein kinase 7 (PK7), Plasmodium falciparum 3D7 (PF3D7_0213400) (UniProt Q7YTF7). Kind of test: inhibition of Plasmodium PK7 catalytic activity – biochemical, TCAMS antimalarial set, Kinase-Glo luminescence (AID 1159587). The conditions noted are these: recombinant PfPK7, Kinase-Glo ATP depletion luminescence.
Chain of Protein kinase 7 (PK7), Plasmodium falciparum 3D7 (PF3D7_0213400) (Q7YTF7 1-343): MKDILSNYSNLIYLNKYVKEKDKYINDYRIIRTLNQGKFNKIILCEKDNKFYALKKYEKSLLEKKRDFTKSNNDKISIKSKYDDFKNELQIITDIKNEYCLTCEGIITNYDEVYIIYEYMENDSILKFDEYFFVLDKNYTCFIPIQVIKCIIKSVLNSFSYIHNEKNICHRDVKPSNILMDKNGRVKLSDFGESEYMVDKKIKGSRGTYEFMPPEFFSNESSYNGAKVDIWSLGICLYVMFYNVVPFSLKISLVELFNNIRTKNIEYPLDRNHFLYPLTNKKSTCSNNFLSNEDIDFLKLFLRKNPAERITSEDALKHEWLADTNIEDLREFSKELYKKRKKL
The target in test [8] is Calcium-dependent protein kinase 4 (Plasmodium falciparum (isolate 3D7)) (UniProt Q8IBS5). Kind of test: PfCDPK4 kinase inhibitors, biochemical, TCAMS library (AID 1159588; cut-off not given, nearly all actives have IC50 up to about 0.91 µM). Particulars: recombinant PfCDPK4, Kinase-Glo ATP depletion luminescence.
Chain of Calcium-dependent protein kinase 4 (Plasmodium falciparum (isolate 3D7)) (Q8IBS5 whole entry, looked up): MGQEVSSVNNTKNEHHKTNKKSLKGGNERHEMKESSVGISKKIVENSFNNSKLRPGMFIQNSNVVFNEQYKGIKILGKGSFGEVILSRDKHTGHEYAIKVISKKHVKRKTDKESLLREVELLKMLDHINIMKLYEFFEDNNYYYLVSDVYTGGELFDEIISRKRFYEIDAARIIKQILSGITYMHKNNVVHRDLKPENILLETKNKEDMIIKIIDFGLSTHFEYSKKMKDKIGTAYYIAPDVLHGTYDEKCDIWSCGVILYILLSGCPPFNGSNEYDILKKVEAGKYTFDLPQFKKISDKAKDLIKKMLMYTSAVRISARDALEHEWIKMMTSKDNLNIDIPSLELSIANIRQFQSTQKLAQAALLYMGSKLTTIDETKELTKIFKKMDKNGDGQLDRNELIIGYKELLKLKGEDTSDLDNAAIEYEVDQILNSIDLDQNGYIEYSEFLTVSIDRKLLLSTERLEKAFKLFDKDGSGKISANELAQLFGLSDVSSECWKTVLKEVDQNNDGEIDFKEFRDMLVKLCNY

What is called inhibition is the change of the read-out against control, counted positive when it falls.

Values without a mark were called inactive. For some of these results: Measured potencies and affinities stand elsewhere. Calls of active or inactive are those of the source. Unless noted, the rule behind the calls is not given here.

Consider `CS(=O)(=O)Nc1cccc(-c2cnc3[nH]cc(-c4ccc(C(=O)O)cc4)c3c2)c1`, for which the growth inhibition is 82% (active) in test [1] and 98% (active) in test [4]. The inhibition in test [2] is -11%; in test [3] it was 0%. The outcome in test [5], in test [6], in test [7] and in test [8] was inactive.

As for `Cc1cccc2[nH]c(-c3cccc(-c4ccc(NC(=O)C(C)CN5CCN(C)CC5)cc4)c3)nc12` (stereo not given), the growth inhibition is 100% (active) in test [1] and 99% (active) in test [4]. Also, the inhibition was 7% in test [2] and -6% in test [3]. Besides, the outcome in test [5], in test [6], in test [7] and in test [8] was inactive.

Take `CC(C)N1CCN(CCCCNc2c3ccccc3nc3ccccc23)CC1`: the growth inhibition was -4% in test [1] and 100% (active) in test [4]. For the same compound, the inhibition in test [2] was 38%; in test [3], -6%. Moreover, the result in test [5], in test [6], in test [7] and in test [8] was inactive.

For the compound `COc1cc(F)c2ncc(Cl)c(CCN3CCC(NCc4ccc5c(c4)OCCO5)CC3)c2c1`, the results for the growth inhibition in test [1] and in test [4] were 92% (active) and 97% (active), respectively. For the same compound, the inhibition in test [2] was 35%; in test [3], -7%. In addition, the result in test [5], in test [6], in test [7] and in test [8] was inactive.

Take `CCN(CC)CCN(Cc1ccc(-c2ccc(C(F)(F)F)cc2)cc1)C(=O)Cn1c(CCc2ccccc2F)nc(=O)c2ccccc21`: the growth inhibition in test [1] was 54% (active); in test [4], 95% (active). The inhibition in test [2] was 39%; in test [3], -1%. The result in test [5], in test [6], in test [7] and in test [8] was inactive.

Turning to `CN(C(=O)Cc1ccc(Cl)c(Cl)c1)C1CCN(CCCCCNC(=O)/C=C/c2ccc(Cl)c(Cl)c2)CC1`, the growth inhibition in test [1] is 13%; in test [4], 84% (active). The inhibition in test [2] was 87% (active); in test [3], -4%. Moreover, the result in test [5], in test [6], in test [7] and in test [8] was inactive.

On to `CCCN(CCC)CCOc1ccc(C(O)(C#CC(O)(c2ccc(OCCN(CCC)CCC)cc2)c2cccc(Cl)c2)c2cccc(Cl)c2)cc1` (stereo not given), for which the growth inhibition is 98% (active) in test [1] and 101% (active) in test [4]. The results for the inhibition in test [2] and in test [3] were 100% (active) and 6%, respectively. Moreover, the result in test [5], in test [6], in test [7] and in test [8] was inactive.

Regarding `CO/C(=C\C=C\c1cc2cc(Cl)c(Cl)cc2[nH]1)C(=O)NCCCN1CCCC[C@H]1C`, the growth inhibition in test [1] was 91% (active); in test [4] it was 100% (active). Also, the inhibition in test [2] is 41%; in test [3], 3%. Moreover, the outcome in test [5], in test [6], in test [7] and in test [8] was inactive.

Take `CCN(CC)CCOc1ccc(C(O)(C#CC(O)(c2ccc(Br)cc2)c2ccc(OCCN(CC)CC)cc2)c2ccc(Br)cc2)cc1` (stereo not given): the growth inhibition in test [1] and in test [4] was 99% (active) each time. Besides, the inhibition in test [2] was 99% (active); in test [3], 7%. Also, the outcome in test [5], in test [6], in test [7] and in test [8] was inactive.

As for `O=C(Nc1cc(C(F)(F)F)ccc1Cl)c1ccc(Cn2cc(Br)cn2)cc1`, the growth inhibition in test [1] was 67% (active); in test [4] it was 91% (active). Also, the inhibition in test [2] is 24%; in test [3] it was -5%. Also, the result in test [5], in test [6], in test [7] and in test [8] was inactive.

`O=C(O)c1cc(OCC(O)COc2ccc(O)c(C(=O)O)c2)ccc1O`: the figures for the growth inhibition in test [1] and in test [4] were 6% and 99% (active), respectively. Further, the inhibition in test [2] was 9%; in test [3] it was 5%. For the same compound, the result in test [5], in test [6], in test [7] and in test [8] was inactive.

With `O=C(c1ccc(OCCn2ccnc2)cc1)N1CCC(c2ccc(Br)cc2)C1` (stereo not given), the values for the growth inhibition in test [1] and in test [4] were 99% (active) and 100% (active), respectively. Further, the inhibition is 49% in test [2] and -3% in test [3]. Also, the outcome in test [5], in test [6], in test [7] and in test [8] was inactive.

For `CCN(CCCN1CCCCC1)c1cc(C)nc(Nc2ccc(C)c(Cl)c2)n1`, the growth inhibition in test [1] is 100% (active); in test [4], 101% (active). In addition, the inhibition was 32% in test [2] and -7% in test [3]. In addition, the outcome in test [5], in test [6], in test [7] and in test [8] was inactive.

With `Nc1nc(N)c2c(ccc3nccc32)[nH]1`, the results for the growth inhibition in test [1] and in test [4] were -1% and 88% (active), respectively. Moreover, the values for the inhibition in test [2] and in test [3] were 58% (active) and 8%, respectively. For the same compound, the result in test [5], in test [6], in test [7] and in test [8] was inactive.

With `CCc1cn2c3c(cc(C(=O)N[C@@H](Cc4ccccc4)[C@H](O)CNC4CCCCC4)cc13)N(CC)S(=O)(=O)CC2`, the growth inhibition in test [1] and in test [4] was 98% (active) throughout. Further, the inhibition in test [2] was 8%; in test [3], -5%. Further, the result in test [5], in test [6], in test [7] and in test [8] was inactive.

As to `CCNC[C@H]1CCCN1CCOc1ccc(-n2cnc3cc(-c4ccc(Cl)cc4)sc3c2=O)cc1OC`, the growth inhibition is 39% in test [1] and 97% (active) in test [4]. The inhibition in test [2] was 53% (active); in test [3], -11%. Besides, the result in test [5], in test [6], in test [7] and in test [8] was inactive.

`CCOc1cc(C)ccc1N1CCN(CCN2CCC(NC(=O)c3ccc(-c4ccc(C#N)cc4)cc3)CC2)CC1`: the growth inhibition in test [1] is 3%; in test [4] it was 84% (active). For the same compound, the inhibition was 9% in test [2] and -1% in test [3]. Besides, the result in test [5], in test [6], in test [7] and in test [8] was inactive.

As to `O=C1NC(=S)NC1=CC=Cc1ccc([N+](=O)[O-])o1`, the values for the growth inhibition in test [1] and in test [4] were 30% and 82% (active), respectively. Also, the inhibition in test [2] was 7%; in test [3], 2%. Further, the result in test [5], in test [6], in test [7] and in test [8] was inactive.

For the compound `Cc1ccc(NC(=O)c2ccc(CN3CCCN(Cc4cccc(O)c4)CC3)cc2)cc1C`, the growth inhibition in test [1] is 25%; in test [4], 98% (active). The values for the inhibition in test [2] and in test [3] were 33% and 4%, respectively. Moreover, the outcome in test [5], in test [6], in test [7] and in test [8] was inactive.

`CCCN(CC1CC1)c1ncc(-c2cccc(CNCc3ccccc3O)c2)cn1`: the growth inhibition in test [1] is 98% (active); in test [4] it was 97% (active). Further, the inhibition was 15% in test [2] and -8% in test [3]. Also, the result in test [5], in test [6], in test [7] and in test [8] was inactive.
